High-throughput results: PubChem BioAssay, National Center for Advancing Translational Sciences (NCATS)
In the library only some 10% were active in any assay of this set; here they are far more common.
JMJD2A Tudor: qHTS Assay for Inhibitors of JMJD2A-Tudor Domain | Potency, µM (series often up to 114 µM), actives largely listed as inhibitors | Lysine-specific demethylase 4A (Homo sapiens), O75164 | 390,000 tested, 4.4% active | AlphaScreen JMJD2A-Tudor / H3K4me3 peptide binding; further: nearly all actives have a fitted effect of over 50% in size
G9a block: qHTS Assay for Inhibitors of Histone Lysine Methyltransferase G9a. Histone-lysine N-methyltransferase EHMT2 (Homo sapiens), Q96KQ7. G9a H3K9 monomethylation, AlphaScreen, 2 h. Potency, µM (series often up to 102 µM), most hits filed as inhibitors. 350,000 tested, 8.8% active. AID 504332, 2011; further: nearly all actives have a fitted effect of over 75% in size
Target sequence (Q96KQ7 913-1193 limits assumed): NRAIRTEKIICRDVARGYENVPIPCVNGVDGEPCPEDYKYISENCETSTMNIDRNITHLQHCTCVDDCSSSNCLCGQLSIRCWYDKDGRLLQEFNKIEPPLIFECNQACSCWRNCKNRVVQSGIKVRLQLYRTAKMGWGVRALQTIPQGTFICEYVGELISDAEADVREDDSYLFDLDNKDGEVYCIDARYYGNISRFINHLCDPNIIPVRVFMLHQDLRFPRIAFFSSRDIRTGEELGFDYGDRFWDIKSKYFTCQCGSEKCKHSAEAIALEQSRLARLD
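Quantitative HTS format: methyltransferase activity on a biotin-tagged H3K9 peptide is measured by AlphaScreen, using a rabbit anti-monomethyl-H3K9 antibody with streptavidin donor and anti-IgG acceptor beads. Final levels are 20 nM enzyme, 500 nM peptide, 20 uM SAM; 2 h RT.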
BAZ2B inh: qHTS Assay for Inhibitors of BAZ2B | AlphaScreen BAZ2B-H3K14Ac peptide displacement | Potency, µM (top dose mostly 114 µM), usual class: inhibitors | 360,000 tested, 4.4% active; further: nearly all actives have a fitted effect of over 60% in size
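Complex of BAZ2B and biotin-H3K14Ac (50 nM apiece) forms over 30 min at RT, then faces library compounds up to 110 uM for another 30 min; AlphaScreen beads added, 20 min dark incubation, luminescence read.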
GLS inhibitor: qHTS for Inhibitors of Glutaminase (GLS). GLS enzymatic activity, qHTS titration. 410,000 tested, 0.21% active. AID 624170, 2012. Potency, µM (highest dose often 45.5 µM), most hits filed as inhibitors
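Coupled fluorescence readout: glutamate oxidase/HRP/Amplex Red detect glutamate formed by hKGA from L-glutamine (1 mM solution added). Buffer 45 mM KH2PO4 pH 8.2, 0.02% Tween-20; reads at t0 and 30 min RT.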
HP1b chromo inh: HTS for Inhibitors of HP1-beta Chromodomain Interactions with Methylated Histone Tails; Chromobox protein homolog 1 (Homo sapiens), P83916; Potency, µM (doses to about 114 µM), usual class: inhibitors; AlphaScreen HP1-beta / biotin-H3K9me3 peptide binding; 390,000 tested, 0.56% active; AID 540317, 2011; further: nearly all actives have a fitted effect of over 70% in size
Target sequence (P83916 whole entry, looked up): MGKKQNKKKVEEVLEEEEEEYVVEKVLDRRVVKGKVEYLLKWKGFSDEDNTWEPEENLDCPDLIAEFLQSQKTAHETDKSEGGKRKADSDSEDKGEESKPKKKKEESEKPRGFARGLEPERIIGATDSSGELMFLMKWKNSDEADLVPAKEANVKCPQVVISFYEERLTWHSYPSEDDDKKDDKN
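Compound inhibition of the preformed complex between 50 nM HP1-beta and 50 nM biotinylated H3K9me3 peptide was read by AlphaScreen. Buffer was PBS pH 7.4 with 0.01% Tween-20. Incubations ran 30 min at room temperature, with 10 ug/mL donor/acceptor beads.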
Numbers stand for hits; n = inactive; u = inconclusive; x = no result given; ! = a repeat was not active; [ ] = another dose, or the depositor's remark. The call rests on the fitted dose curve; in most records, active means well fitted curve in the direction sought with a large enough effect; inconclusive means small, poorly fitted or top-dose-only effect, or another doubt; inactive means no such curve, though single readings can be large; an effect the other way counts as inactive or inconclusive.

SMILES | JMJD2A Tudor | G9a block | BAZ2B inh | GLS inhibitor | HP1b chromo inh
CC(=O)c1cc(-c2ccc(F)cc2)n(CCC(=O)NC(C)(C)C)c1C | n | n | 50.1µM | n | n
O=[N+]([O-])CC(c1ccccc1)c1c[nH]c2ccccc12 (configuration not stated) | n | x | x | n | n
CCOC(=O)C1=C(N)OC2=C(C(=O)CC(C)(C)C2)C1c1ccco1 (configuration not stated) | 56µM | 22µM | n | n | n
COC(=O)C1=C(O)/C(=C\c2ccc(CNC(=O)C(=O)Nc3ccc(C)cc3)o2)N=C1C | u | 32µM | 32µM | n | n
CCOC(=O)c1[nH]c(C)c(CCC(=O)Nc2ccccc2C(=O)OC)c1C | n | n | n | n | n
Cc1ccc(S(=O)(=O)C=CS(=O)(=O)c2ccc(C)cc2)cc1 | x | x | x | n | x
Cc1ccc(-c2noc(C3CCCN(C(=O)C4CCCCC4)C3)n2)o1 (configuration not stated) | n | 11µM | n | n | n
N#Cc1nc(-c2cccs2)oc1N1CCN(Cc2ccccc2)CC1 | u | u | 25.1µM | n | u
COc1ccc(CCNC(=O)CN(c2ccccc2)S(=O)(=O)N(C)C)cc1OC | n | n | n | n | n
Cc1ccc(C(=O)NCCC(C)C)cc1NC(=O)c1nsc2ccccc12 | n | n | n | n | n
S=c1[nH]nc(C2CCCCC2)n1/N=C/C=C/c1ccccc1 | 79µM | 10µM | u | u | n
Cc1ccc2nc(C3CCCCC3)c(Cc3cccc(F)c3)n2c1 | x | x | x | n | x
[O-][n+]1c(/C=C/c2ccccc2)ccc2ccccc21 | n | n | u | n | n
CCN(CC)C(=O)Cn1cnc2sc(C(=O)Nc3cc(OC)c(OC)c(OC)c3)c(C)c2c1=O | n | n | n | n | n
OCCN(Cc1ccccc1)Cc1cccc(Cl)c1Cl | 10µM | u | 50µM | n | u
CC(OC(=O)CCNS(=O)(=O)c1ccc(Cl)cc1)C(=O)N(C)Cc1ccccc1 (configuration not stated) | x | x | x | n | x
Cn1cnnc1SCC(=O)Nc1ncc([N+](=O)[O-])s1 | 28µM | x | x | n | u
CCc1ccc(CN(Cc2ccco2)C(=O)c2ccc(C)cc2)cc1 | n | n | n | n | n
O=C(COc1ccc(C(=S)N2CCOCC2)cc1Cl)Nc1ccccc1Cl | n | 7.08µM | n | n | n
CN(C)c1ccc(/C=N/n2cnn(Cc3ccccc3Cl)c2=S)cc1 | n | 4.47µM | u | n | u
CCCCCCC(=O)N(O)C1CC(=O)N(c2ccc(C)cc2)C1=O (configuration not stated) | 14µM | 1.3µM | n | x | u
O=C(COC(=O)c1cccc(Br)c1)NCC1CCCO1 (configuration not stated) | n | x | x | n | n
Cc1ccc(C)c2nc3sc(C(=O)O)cc3cc12 | n | 40µM | n | n | n
CCOc1ccccc1Nc1nc(-c2ccc(C)cc2)c(CC(=O)O)s1 | n | 7.9µM | n | n | n
O=C(COc1ccccc1)Nc1nnc(S(=O)(=O)N2CCCCC2)s1 | n | n | n | n | n
SMILES | JMJD2A Tudor | G9a block | BAZ2B inh | GLS inhibitor | HP1b chromo inh
COc1ccccc1N1CCN(Cc2cc(Br)c(O)c3ncccc23)CC1 | 40µM | 8.9µM | 13µM | n | n
O=C(O)CC1Sc2nc3ccccc3n2C1=O (configuration not stated) | n | 45µM | n | n | n
COc1ccc2ccccc2c1/C=N/Nc1ccc(Cl)c(C(=O)O)c1 | n | 45µM | u | u | u
O=[N+]([O-])c1ccc(Cl)c(-c2ccc(/C=N/n3cnnc3)o2)c1 | u | 71µM | u | n | n
CC(C)c1nnc(NC(=O)c2sc3ccccc3c2Cl)s1 | n | 45µM | n | n | n
O=C(Cn1c(=O)n(CCc2ccccc2)c(=O)c2cccnc21)Nc1ccc(F)cc1 | n | n | n | n | n
CC(=NNC(=S)Nc1ccc(C)cc1)c1ccccn1 | 79µM | x | x | n | u
Cc1cccnc1Nc1nc(-c2ccc(O)cc2O)cs1 | 14µM | 6.3µM | u | n | n
